Results on 4 compounds are retold here after PubChem BioAssay (NCATS).

Molecules are shown by their SMILES. Inconclusive results are not listed. The source made the active and inactive calls. Unless noted, the rule behind the calls is not given here.

A short description of assay [1]: qHTS Assay for Identifying Gametocytocidal Compounds (AID 743244; active = well fitted curve in the direction sought with a large enough effect; an effect the other way counts as inactive or inconclusive;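 note: % is set by controls: 0 for no effect and ±100 for the full control effect; actives lower the fluorescent signal which means gametocytes are killed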). Conditions: P. falciparum 3D7 stage III-V gametocytes, alamarBlue, 72 h; max response: stronger effect = lower value. Put shortly:
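P. falciparum 3D7 stage III–V gametocytes (20,000 cells/well) were exposed to compounds for 72 h at 37 °C, 5% CO2. AlamarBlue was then added for 24 h; decreased resorufin fluorescence (Ex 525/Em 598 nm) indicated loss of viability.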

Assay [2] can be described thus: qHTS profiling for inhibitors of Plasmodium falciparum (3D7) proliferation (AID 743322).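 Note: infected erythrocytes exposed to compound for 72 h before lysis; 100% = DMSO vehicle wells and 0% = 0.29 µM artemisinin.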 Conditions: P. falciparum 3D7 proliferation; at 28.7 µM (top of the series). Put shortly:
(§1)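 Parasite DNA was quantified by SYBR Green I fluorescence (ex 485, em 535 nm) after overnight lysis in saponin/Triton buffer at room temperature. Cultures at 0.3% parasitemia and 2.5% hematocrit were first exposed to compound for 72 h at 37 C; signals were normalised to artemisinin (0.29 uM) and vehicle wells.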

Assay [3] can be described thus: qHTS profiling for inhibitors of Plasmodium falciparum (DD2) proliferation (AID 743323). Conditions: lower = more inhibition; at 28.7 µM (top of the series). Put shortly:
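Parasite proliferation measured via DNA-dye fluorescence, as uninfected erythrocytes lack DNA. Cultures at 0.3% parasitemia and 2.5% hematocrit incubated 72 h with compound; signal scaled between vehicle and 0.29 uM artemisinin wells.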

A short description of assay [4]: qHTS profiling for inhibitors of Plasmodium falciparum (HB3) proliferation (AID 743324; active = well fitted curve in the direction sought with a large enough effect; an effect the other way counts as inactive or inconclusive;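 note: 100% = DMSO vehicle wells and 0% = artemisinin-treated control wells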). Conditions: Plasmodium falciparum HB3 blood-stage proliferation; at 28.7 µM (top of the series). Put shortly: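 SYBR Green fluorescence (485 ex/535 em) of lysed cultures, incubated overnight at room temperature in the dark, quantifies parasite DNA. Infected erythrocytes at 0.3% parasitemia and 2.5% hematocrit were exposed 72 h; values normalized to DMSO and 0.29 uM artemisinin controls.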

A short description of assay [5]: qHTS profiling of the MIPE4 collection as inhibitors of Plasmodium falciparum (3D7) proliferation (AID 743344).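 Note: scaled between DMSO vehicle wells and 0.29 µM artemisinin as full inhibition.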 Conditions: P. falciparum 3D7 in erythrocytes, SYBR Green DNA fluorescence, 72 h; at 28.5 µM (top of the series) unless noted. Put shortly: as §1
The nature of assay [6]: qHTS profiling of the MIPE4 collection as inhibitors of Plasmodium falciparum (DD2) proliferation (AID 743345). Conditions: P. falciparum Dd2 in erythrocytes, SYBR Green DNA, 72 h; at 28.5 µM (top of the series) unless noted. Put shortly: as §1
A short description of assay [7]: qHTS profiling of the MIPE4 collection as inhibitors of Plasmodium falciparum (DD2) proliferation (Rep 2) (AID 743346). Conditions: P. falciparum Dd2 in erythrocytes, SYBR Green DNA, 72 h; at 28.5 µM (top of the series) unless noted. Put shortly:
as §1

A short description of assay [8]: qHTS profiling of the MIPE4 collection as inhibitors of Plasmodium falciparum (HB3) proliferation (AID 743347).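 Note: plate controls were DMSO vehicle wells for no effect and artemisinin wells for full effect.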 Conditions: P. falciparum HB3 in erythrocytes, SYBR Green DNA, 72 h; at 28.5 µM (top of the series) unless noted. Put shortly:
as §1

Assay [9] can be described thus: High-throughput drug toxicity screening in the BPDCN cell line Gen2.2 (AID 1224824).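 Note: cells exposed to compounds for 48 h before reading.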 Conditions: Gen2.2 BPDCN cells; at 45.8 µM (top of the series) unless noted. Put shortly:
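Seed 500 exponentially growing Gen2.2 cells/well; add compounds by pin tool; incubate 48 h, 37 °C, 5% CO2; add CellTiter-Glo, 15 min RT; read luminescence. % activity vs DMSO (100%) and bortezomib (0%).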

Assay [10] in a line: High-throughput drug toxicity screening in the BPDCN cell line Cal-1 (AID 1224825). Conditions: Cal-1 BPDCN cell viability, qHTS; at 45.8 µM (top of the series) unless noted. Put shortly: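 Viability of the BPDCN line Cal-1 is measured as ATP-based luminescence (CellTiter-Glo) following 48 h incubation with compounds. Percent activity uses DMSO-treated wells as 100% and 9.2 uM bortezomib as 0%.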

Assay [11] can be described thus: qHTS assay for measurement of the activity of small molecule inhibitors on Zika virus induced Caspase-3 activity in human iPSC derived neural progenitor cells (hNPCs) (AID 1224857; active = well fitted curve in the direction sought with a large enough effect; an effect the other way counts as inactive or inconclusive; note: % of control where 0% means no effect; nearly all actives have a fitted effect of over 65% in size). Put shortly:
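hNPCs seeded 350 cells/well, cultured 16–20 h; compounds added 1 h before ZIKV (2 FFU/cell), 37 C 6 h. Caspase-Glo 3/7 luminescence after 30 min RT; % inhibition from induction scaled to uninfected (0%) and infected (100%) wells.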

Assay [12] is described as follows: qHTS assay for measurement of the activity of small molecule inhibitors on Zika virus induced Caspase-3 activity in human astrocytoma cells (AID 1224859; active = well fitted curve in the direction sought with a large enough effect; an effect the other way counts as inactive or inconclusive;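 note: plate controls were ZIKV-infected untreated cells for no effect and uninfected cells for full effect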). Put shortly:
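Luminescence read-out (Caspase-Glo 3/7, 30 min RT) of caspase activity in SNB-19 cells infected 6 h with ZIKV, 2 FFU/cell, after 1 h compound pretreatment; % inhibition from induction normalised to uninfected (0%) and infected (100%) wells.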

Assay [13] is described as follows: qHTS assay for small molecule agonists of the antioxidant response element (ARE) signaling pathway measured by Nrf2-dependant transcriptional activity (AID 720636; active = well fitted curve in the direction sought with a large enough effect in the repeat runs; an effect the other way counts as inactive or inconclusive; note: % of control where 0% means no effect). Put shortly:
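Nrf2-dependent transcription read as ONE-Glo luciferase signal from ARE-luc HepG2 reporter cells after 16 hr compound treatment at 37 C, 5% CO2, in assay medium with 1% dialyzed FBS.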

The nature of assay [14]: qHTS assay for small molecule agonists of the antioxidant response element (ARE) signaling pathway measured by Nrf2-dependant transcriptional activity - cell viability counter screen (AID 720653; active = well fitted curve in the direction sought with a large enough effect in the repeat runs; an effect the other way counts as inactive or inconclusive; note: % is set by controls: 0 for no effect and ±100 for the full control effect). Conditions: ARE-bla HepG2 viability, CellTiter-Glo ATP luminescence, 16 h; stronger effect = lower value. Put shortly:
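ARE-bla HepG2 cells (2,000/well) rested 5 hrs at 37C/5% CO2, then exposed to compounds in DMSO for 16 hrs. Viability was read in the same wells as intracellular ATP by luminescence, 30 min at room temperature after reagent addition.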

A short description of assay [15]: qHTS assay for cell viability of HEK293 cells (AID 743288; active = well fitted curve in the direction sought with a large enough effect; an effect the other way counts as inactive or inconclusive; note: % is set by controls: 0 for no effect and ±100 for the full control effect; nearly all actives have a fitted effect of over 50% in size). Conditions: ATP luminescence (CellTiter-Glo), 18 h, stronger effect = lower value. Put shortly:
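Viable-cell counts were inferred from luciferase-based ATP content in HEK293 cells seeded at 2,000/well, pre-incubated ≥5 h, then dosed with DMSO-solubilised compounds for 18 h at 37 C.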

Assay [16] in a line: qHTS assay for cell viability of the p53RE-bla HCT-116 cell line (AID 743292; active = well fitted curve in the direction sought with a large enough effect; an effect the other way counts as inactive or inconclusive; note: % is set by controls: 0 for no effect and ±100 for the full control effect; nearly all actives have a fitted effect of over 55% in size). Put shortly:
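ATP-based luminescent viability (CellTiter-Glo, 30 min RT) after 16 h compound treatment at 37 C of p53RE-bla HCT-116 cells, seeded at 4,000 cells/well and rested 5 h before dosing.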

In the case of `COc1ccc(CC2SC(=O)NC2=O)cc1C(=O)NCc1ccc(C(F)(F)F)cc1` (configuration not stated), the max response in assay [1] is 16.4% (inactive). Further, in [2], the remaining parasite growth % (stronger effect = lower value) is 90.2%. In [3], this compound yielded an activity, percent of control of 93.1%. In addition, the remaining proliferation (% of control), lower = more inhibition in assay [4] came to 54.2%. In assay [5], this compound showed a parasite growth, % of DMSO control of 32.5%. Besides, the parasite growth remaining, % of DMSO control (lower = more inhibition) in assay [6] was found to be 91.4%. In assay [7], the parasite growth, % of control (lower = inhibition) came out at 56.9%. Besides, the growth, % of control in assay [8] is 55.5%. Besides, the cell viability, % of control (lower = more cytotoxic) in assay [9] is 96%. The viability (% of control) in assay [10] was 84.9%. In addition, the Potency result in [11] and in assay [12] was “inactive” throughout.
On to `O=C(O)CCCc1c[nH]c2ccccc12`, for which the result in assay [13] and in assay [16] was inactive. The values for the max response in assay [14] and in assay [15] were 0.64% (inactive) and -3.33% (inactive), respectively. In addition, the parasite growth, % of DMSO control in assay [5] worked out at 102%. The compound further had a parasite growth remaining, % of DMSO control (lower = more inhibition) in assay [6] of 20.4%. Also, the growth, % of control in assay [8] came to 102%. Also, in [9], the cell viability, % of control (lower = more cytotoxic) is 90.6%. In [10], this compound returned a viability (% of control) of 32.3%. For the same compound, the Potency entry in [11] and in assay [12] was “inactive” each time.
For the compound `CN(c1ncccc1CNc1nc(Nc2ccc3c(c2)CC(=O)N3)ncc1C(F)(F)F)S(C)(=O)=O`, in assay [1], the max response was 3.79% (inactive). Further, in assay [2], the remaining parasite growth % (stronger effect = lower value) was 12.7%. Further, the activity, percent of control in [3] was found to be 9.35%. Besides, the remaining proliferation (% of control), lower = more inhibition in assay [4] worked out at 5.89%. The parasite growth, % of DMSO control in [5] was found to be 12.5%. This compound displayed a parasite growth remaining, % of DMSO control (lower = more inhibition) in assay [6] of 14.1%. For the same compound, the parasite growth, % of control (lower = inhibition) in [7] was determined as 30.9%. The same compound came in with a growth, % of control in [8] of 10.4%. For the same compound, the cell viability, % of control (lower = more cytotoxic) in assay [9] turned out to be 12.1%. In addition, the viability (% of control) in assay [10] came out at 4.76%. Further, the Potency entry in [11] and in assay [12] was “inactive” in each case.
Regarding `CNc1nccc(-c2cccnc2Oc2cc(C(=O)Nc3cccc(C(F)(F)F)c3)ccc2C)n1`, the max response in assay [1] was 8.44% (inactive). This compound also showed a remaining parasite growth % (stronger effect = lower value) in assay [2] of 5.98%. The compound further came in with an activity, percent of control in assay [3] of 13.8%. In assay [4], this compound showed a remaining proliferation (% of control), lower = more inhibition of 3.23%. In assay [5], this compound displayed a parasite growth, % of DMSO control of 6.2%. In assay [6], the parasite growth remaining, % of DMSO control (lower = more inhibition) is 31.1%. Further, in [7], the parasite growth, % of control (lower = inhibition) was 19.8%. Moreover, the growth, % of control in assay [8] worked out at 7.15%. Further, in [9], the cell viability, % of control (lower = more cytotoxic) is 13%. The viability (% of control) in assay [10] stood at 15.7%. Moreover, the Potency entry in assay [11] and in [12] was “inactive” each time.
